# NALP3 yeast inh = NALP3 inhibition in yeast; Yeast reconstituted NLRP3/ASC/caspase-1, beta-gal luminescence, 24 h; inhibition, % at 10 µM; 330,000 compounds, 0.39% hits;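 active means inhibition of 50% or more; inactive means inhibition below 50%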;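 further: plate controls were induced DMSO wells for no effect and uninduced yeast grown without galactose for full effect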
# TIM10 inh = growth inhibitors of TIM10 yeast strain; S. cerevisiae TIM10 strain growth, BacTiter-Glo luminescence, 24 h; inhibition, % at 10 µM; 330,000 compounds, 1.4% hits;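 active means inhibition of 40% or more at the single tested concentration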;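 further: wild-type TIM10 isogenic control strain grown at permissive 25 °C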
# NALP1 yeast inh = NALP1 inhibition. S. cerevisiae NALP1/ASC/caspase-1 growth, X-gal OD620, 72 h. AID 2071. inhibition, % at 10 µM. 280,000 compounds, 0.61% hits; in the data active means inhibition mostly above about 24%, no sharp cut-off; inactive means mostly below about 32%
# tim10-1 inh = growth inhibitors of tim10-1 mutant yeast; S. cerevisiae tim10-1 ts strain growth, BacTiter-Glo, 24 h; inhibition, % at 20 µM; 330,000 compounds, 2.2% hits; AID 463190;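 active means inhibition of at least 40%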;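 further: mutant grown at 25 °C; 0% = DMSO wells with yeast and 100% = wells holding no yeast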
# tim23-1 inh = tim23-1 yeast growth inhibition; S. cerevisiae tim23-1 growth, BacTiter-Glo luminescence, 24 h; inhibition, % at 20 µM; 330,000 compounds, 1.3% hits; AID 463212;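 active means growth inhibition of the mutant yeast at or above 50%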;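 further: temperature-sensitive mutant grown at 25 °C; plate controls were DMSO-treated mutant yeast for no effect and medium wells lacking yeast for full effect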
# tim10-1 confirm = confirmation of tim10-1 mutant yeast growth inhibitors. shares compounds with tim10-1 inh. S. cerevisiae tim10-1 ts strain growth, BacTiter-Glo, 24 h. inhibition, % at 20 µM. 7,400 compounds, 56% hits. AID 463213;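 active means inhibition of yeast growth at or above a set limit in either of two repeat tests at 20 µM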;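 further: tim10-1 mutant grown at permissive 25 °C to find synthetic lethal compounds; 0% = DMSO yeast wells and 100% = medium wells without yeast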
# * hit, by the source's call; nt = no result given. In the library only some 4.1% were active in any assay of this set; here they are far more common.
SMILES,NALP3 yeast inh,TIM10 inh,NALP1 yeast inh,tim10-1 inh,tim23-1 inh,tim10-1 confirm
CN(c1ccccc1)S(=O)(=O)c1ccc(NC(=O)c2nc(S(C)(=O)=O)ncc2Cl)cc1,1.1,18.4,19.3,43.4*,26.0,-0.9
CC(C)c1ccc(S(=O)(=O)N2CCN(C(=O)CCNC(=O)Nc3ccccc3)CC2)cc1,13.9,12.2,nt,17.7,21.0,nt
Cc1onc(-c2ccccc2)c1C(=O)Nc1sc2c(c1C#N)CCC2,18.5,27.8,-0.4,40.8*,33.3,41.6*
CC(=O)Nc1cccc(C(=O)/C=C/c2ccc(F)cc2)c1,24.9,32.8,28.5,40.7*,20.8,30.9*
Cc1ccc(-c2cc3c(nn2)-c2ccccc2C3=O)cc1,17.5,30.6,nt,9.6,18.8,nt
S=c1[nH]nc(COc2ccccc2)n1/N=C/c1cccs1,18.2,33.0,nt,41.6*,43.0,12.9
NC(=O)c1ccc(SCC(=O)OCC(=O)NC2CCCCCCC2)c([N+](=O)[O-])c1,-0.4,11.5,nt,-0.9,-3.4,nt
Fc1cccc(F)c1CSc1nc2ccccc2[nH]1,26.0,35.1,7.9,42.6*,32.4,30.0
CN(C1=C(N2CCOCC2)C(=O)c2ccccc2C1=O)c1ccccc1,33.6,11.9,27.5,44.9*,42.1,20.1
C=C(C)COc1ccc(-c2[nH]ncc2Oc2ccccc2OC)c(O)c1,14.9,27.7,9.2,55.4*,42.5,39.4*
Cc1[nH]c2ccccc2c1-c1nc(-c2ccc(Cl)cc2)nnc1-c1ccccc1,14.9,-5.2,16.5,2.9,-31.3,nt
Cc1ccc(S(=O)(=O)N2CCN(C(=O)COC(=O)CCOc3ccc(C(C)(C)C)cc3)CC2)cc1,11.5,28.4,nt,49.0*,33.4,26.1
CCCN(C(=O)c1cc(C)ccc1C)c1c(N)n(Cc2ccccc2)c(=O)[nH]c1=O,-1.0,12.0,nt,7.9,9.6,nt
COCCNC(=O)c1c(N)n(CCC2=CCCCC2)c2nc3ccccc3nc12,-7.9,24.2,-0.5,43.0*,5.1,12.9
COc1ccc(S(=O)(=O)Nc2ccc(NC(C)=O)cc2)cc1[N+](=O)[O-],28.9,3.0,2.5,-10.5,8.5,nt
O=C(CSc1nc2c(oc3ccccc32)c(=O)n1CC1CCCO1)NCc1ccccc1 (stereo not given),19.2,15.1,nt,6.7,15.8,nt
COC(=O)c1ccc(/C=C/c2ccc3cccc(OC(C)=O)c3n2)cc1,16.8,20.4,12.1,40.0,19.4,24.1
CN(C)S(=O)(=O)c1ccc(NC(=O)C2CC(=O)N(Cc3ccccc3Cl)C2)cc1 (stereo not given),7.9,-2.2,nt,3.6,11.1,nt
Nc1cc(-c2ccc(Br)cc2)nn1Cc1ccccc1,nt,nt,-1.9,nt,nt,nt
O=C(CC(Sc1ccc(Br)cc1)C(=O)O)c1ccc(F)cc1 (stereo not given),3.7,11.9,-6.5,42.0*,29.2,25.4
Clc1ccc(-c2nn3c(C4COc5ccccc5O4)nnc3s2)cc1 (stereo not given),-10.9,32.2,-9.7,55.7*,36.4,37.7*
CCCC[C@@H]1CNC(=S)N1CCC12CC3CC(CC(C3)C1)C2,20.6,9.7,-4.0,41.5*,36.2,15.5
CC(C)CC(COCc1cccc(Cl)c1)N1CCN(C(=O)c2ccc(C(F)(F)F)cc2)CCC1=O (stereo not given),-1.9,23.4,16.5,48.7*,28.1,25.1
CC(C)C(=O)N1CCC2(CC1)Oc1ccc(Cl)cc1C(=O)C21CC(c2ccccc2)=NO1 (stereo not given),11.2,-9.4,7.3,53.4*,3.2,29.9
CCCNC(=O)C12CCC(C)(c3nc4cc(C)c(C)cc4nc31)C2(C)C (stereo not given),-1.3,22.1,-15.0,41.9*,40.7,26.2
Nc1c(N(Cc2ccco2)C(=O)COc2ccccc2)c(=O)[nH]c(=O)n1Cc1ccccc1,1.4,9.3,nt,3.3,11.5,nt
CCCc1cc(=O)oc2cc(OCC(=O)NCCCN3CCCC3=O)ccc12,-11.7,8.6,12.4,8.9,4.4,nt
Oc1ccc(F)cc1-c1cc(-c2ccc3c(c2)OCCO3)n[nH]1,23.7,17.5,1.6,3.5,-6.1,nt
O=S(=O)(CCSc1nc2ccccc2o1)c1nc2ccccc2s1,42.6,-1.1,6.6,18.9,49.4,nt
CCn1c(SCc2cccc(C)c2)nnc1-c1ccc(C)cc1,19.0,21.6,9.2,46.8*,44.0,29.7*

# Bioassay records: PubChem, Sanford-Burnham Center for Chemical Genomics
